High-throughput results: PubChem, National Center for Advancing Translational Sciences (NCATS)
Shown are actives, neighbours in structure and some others; about 12% of the full set was active somewhere.
Pf growth 48h: Primary qHTS for delayed death inhibitors of the malarial parasite plastid, 48 hour incubation | P. falciparum luciferase growth in erythrocytes, 48 h | Potency, µM (doses to about 28.7 µM), for inactives: at the top dose activity change, negative = inhibition, most hits filed as inhibitors | actives 5.9% (n = 310,000) | AID 504832, 2011; further: on the % scale 0 is the no-effect control and ±100 the full control effect
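Firefly luciferase activity from engineered P. falciparum reports growth; inhibitors lower the luminescent signal. Cultures contained 2% hematocrit erythrocytes at 0.1% final parasitemia.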
NS1 function inh: qHTS Assay for Inhibitors of Influenza NS1 Protein Function; Potency, µM (top dose mostly 46.1 µM), without a hit: at the highest dose activity, positive = more growth; actives 0.4% (n = 270,000); calls by dose curve; further: actives are rising curves; nearly all actives have a fitted effect of over 50% in size
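S. cerevisiae expressing influenza A NS1, grown in glucose, washed, then diluted 1:100 into pH 6.0 -URA galactose medium with 23 nl compound. Growth recovery read as OD600; NS1-free strain serves as control.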
AMA1-RON2 inh: qHTS for Inhibitors of AMA1-RON; Towards Development of Antimalarial Drug Lead: Primary Screen; Plasmodium falciparum AMA1 (3D7) - RON2 peptide interaction; AlphaScreen AMA1-biotinylated RON2 peptide binding; Potency, µM (doses to about 58.2 µM), without a hit: at the top dose activity change, negative = inhibition, hits mostly inhibitors; actives 0.2% (n = 360,000); AID 720542, 2013;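 further: 0% = vehicle wells and -100% = peptide control; nearly all actives have a fitted effect of over 45% in size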
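AMA1 (3D7) with his tag at 25 nM final met compounds first, then biotinylated RON2 peptide at 25 nM; detection used donor plus acceptor beads, 10 µg/mL apiece, read by AlphaScreen after 30 min at room temperature.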
Pf growth 96h: Primary qHTS for delayed death inhibitors of the malarial parasite plastid, 96 hour incubation | AID 504834, 2011 | actives 6.9% (n = 320,000) | P. falciparum luciferase reporter growth, 96 h | Potency, µM (doses to about 28.7 µM), for inactives: at the top dose activity change, negative = inhibition, most hits filed as inhibitors; further: on the % scale 0 is the no-effect control and ±100 the full control effect
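Two parasite generations (96 h, 37 C, 5% CO2) of compound exposure in infected erythrocytes (0.05% parasitemia, 2% hematocrit). Luciferase-reporter P. falciparum; decreased luminescence indicates inhibited growth, aimed at apicoplast-acting delayed death.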
HCV inhibitor: qHTS Assay for Inhibitors of Hepatitis C Virus (HCV). Huh7.5.1 HCVcc-Cre infection, luciferase reporter, 44 h. Potency, µM (titrated, usually from 41.8 µM), inactives show top-dose activity change, negative = inhibition, most hits filed as inhibitors. actives 3.4% (n = 340,000); further: on the % scale 0 is the no-effect control and ±100 the full control effect
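Cells (1,000/well) were plated 4 h before compound, then infected with HCVcc-Cre virus (~0.5 moi). After 44 h further culture, infection was read as luciferase luminescence following a 15 min substrate incubation at room temperature.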
SARS PLP yeast: qHTS of Yeast-based Assay for SARS-CoV PLP. Potency, µM (top dose mostly 32.9 µM), for the others: at the highest dose activity, positive = growth rescue, actives largely listed as activators. S. cerevisiae expressing SARS-CoV PLpro, growth rescue. actives 0.19% (n = 330,000); calls by dose curve; further: 0% is about no effect; nearly all actives have a fitted effect of over 55% in size
* hit, by the source's call; ? = inconclusive; / = no result given; [ ] = remark or other dose. Unless noted, the call rests on the fitted dose curve; in most records, active means well fitted curve in the direction sought with a large enough effect; inconclusive means small, poorly fitted or top-dose-only effect, or another doubt; inactive means no such curve, though single readings can be large; an effect the other way counts as inactive or inconclusive. Potency means the concentration at half of the fitted maximal effect.

SMILES	Pf growth 48h	NS1 function inh	AMA1-RON2 inh	Pf growth 96h	HCV inhibitor	SARS PLP yeast
O=C1CC(c2ccccc2)CC(O)=C1C=NCc1ccncc1 (centres undefined)	9%	/	23%	12µM*	17%	0%
COc1ccc(NC(=O)c2oc3ccc(S(=O)(=O)N4CCC5(CC4)OCCO5)cc3c2C)cc1	3.7µM*	11µM*	-5%	74%	13µM*	-2%
CN(C)c1ccc(C=C(C#N)C(=O)c2ccccc2)cc1Br	/	/	0%	/	/	/
CCOC(=O)c1c(-c2ccccc2)oc2ccc(OCC(O)CN(C)C)cc12 (centres undefined)	?	-6%	-18%	?	14µM*	-5%
Cc1ccc(Sc2ccc(C(=O)N3CCOCC3)cc2[N+](=O)[O-])cc1	/	-6%	-10%	-9%	-14%	-1%
COc1ccc(-c2ccc(NS(=O)(=O)c3cc([N+](=O)[O-])c(C)c([N+](=O)[O-])c3)cc2)nn1	28%	-7%	-1%	32%	14%	1%
CCOCc1nc2nc(Cl)c(Cl)nc2[nH]1	/	/	9%	/	/	/
CC(C)N1C(=O)S/C(=C/c2ccc(Sc3nc4ccccc4[nH]3)o2)C1=O	?	14%	-2%	?	10µM*	-17%
CCCOc1ccc2c(c1)C(=NN=C(N)N)c1cc(OCCC)ccc1-2	0.66µM*	6%	-4%	5%	11µM*	-2%
COc1coc(C(O)C[N+](=O)[O-])cc1=O (centres undefined)	9%	3%	?	-14%	20%	3%
CCn1ncc(N(C)N)c(Cl)c1=O	-1%	/	-1%	19%[5.75 µM]	-2%	-1%
CC#CCCCC(=O)Nc1cccc(C(=O)O)c1	143%	17%	2%	10µM*	3%	2%
COC(=O)C1(Cc2cc(-c3ccc(Cl)cc3)no2)CCN(C(=O)OC(C)(C)C)CC1	-8%	-67%	-3%	65%	1µM*	-20%
COc1ccc(CCC(=O)O)c(O)c1	0%	6%	-19%	-1%	13%	0%
Cc1cc(N2CCOCC2)ccc1/C=C1\NC(=O)N(CC(=O)Nc2ccccc2C)C1=O	29%	-5%	-9%	/	-27%	0%
Cc1c[nH]c2cccc(OCC(CNC(C)(C)C)OC(=O)c3ccccc3)c12 (centres undefined)	?	-4%	-20%	?	3%	1%
Cc1cccc(N(O)C(=O)Nc2cccc(Cl)c2)c1	?	-29%	-7%	?	-19%	1%
CCOC(=O)c1ccc(N2C(=O)C(O)=C(C(C)=O)C2c2ccccc2)cc1 (centres undefined)	-27%	7%	3%	-9%	2%	12%
CC(Oc1ccccc1)C(=O)N=Nc1c(O)[nH]c2ccc([N+](=O)[O-])cc12 (centres undefined)	-5%	/	32µM*	-19%	-8%	0%
CCOc1ccc(-c2cc(C(=O)O)c3ccccc3n2)c(OCC)c1	-5%	-6%	7%	?	?	21%
O=C(CNCCC1=CCCCC1)Nc1ccc(N2CCCCCC2)cc1	?	-11%	35µM*	-20%	?	-8%
CC(=O)c1ccc(NC(=O)C(C)OC(=O)C2CCN(c3ccc(C(F)(F)F)cn3)CC2)cc1 (centres undefined)	?	/	17%	-4%	?	-5%
CCCNC(=O)c1cc(C2CCCCN2S(=O)(=O)Cc2cccc(C(F)(F)F)c2)on1 (centres undefined)	/	/	-1%	/	/	/
COc1ccccc1N1CCN(C(=O)COc2ccc(S(=O)(=O)NC(C)(C)C)cc2)CC1	?	-4%	/	?	/	2%
Fc1ccc(/C=N/NC(=S)Nc2ccc(Cl)cc2Cl)cc1	-3%	2%	142%	2.1µM*	?	1%
SMILES	Pf growth 48h	NS1 function inh	AMA1-RON2 inh	Pf growth 96h	HCV inhibitor	SARS PLP yeast
O=C(Nc1ccc(-c2nnc3n2CCCCC3)cc1)c1ccco1	-4%	-4%	0%	-10%	11%	0%
NC(=O)[C@H]1CC2(CC(c3cccc(NC(=O)COc4ccc(Cl)cc4)c3)=NO2)CN1C(=O)c1ccccc1C(=O)c1ccccc1 (some centres undefined)	12µM*	0%	0%	12µM*	?	2%
COc1ccc(OC)c(NC(=O)CN2CCc3ccccc3C2)c1	?	-16%	?	?	?	-8%
CCCCC(c1nnnn1C1CCCC1)N1CCN(C(=O)c2ccco2)CC1 (centres undefined)	2.1µM*	-6%	-4%	/	-8%	2%
CCOc1cc(NC(=O)c2ccccn2)c(OCC)cc1NC(=O)c1ccccc1	-14%	2%	-2%	43%	-4%	0%
CN(C(=O)CS(=O)(=O)c1cn(CC(=O)N2CCOCC2)c2ccccc12)c1ccccc1	-8%	/	5%	-1%	22%	4%
COc1cc(CN2CCC(CO)(Cc3cccc(C(F)(F)F)c3)CC2)ccc1F	6.6µM*	3%	3%	4.1µM*	?	3%
CCOCCCNCc1ccc(OCc2ccccc2C)c(OC)c1	-24%	-7%	6%	40%	?	0%
CN(C)c1ccc(C=C2C(=O)NC(=O)NC2=O)cc1	/	/	-2%	/	4%	/
COc1nc2c(c(-c3cc(Br)cs3)c1C#N)Cc1ccccc1-2	170%	6%	-11%	-29%	-6%	0%
CN(C)c1cccc(C(=O)OCCNC(=O)c2cccc(S(=O)(=O)N3CCOCC3)c2)c1	?	0%	-8%	?	10µM*	2%
CCC(CC)CN1C(N(C)C)=NC[C@@H]1CC(C)C	?	/	0%	8.3µM*	20%	-1%
Cc1ccc(S(=O)(=O)NC(=O)c2cc(C)n(-c3cc(S(=O)(=O)N4CCOCC4)ccc3N3CCCC3)c2C)cc1	/	20%	-2%	4.7µM*	-9%	-5%
O=C1CC(c2ccc(F)cc2)c2cc3c(cc2N1)CCC3 (centres undefined)	15µM*	-9%	-8%	25%	?	-73%
CN(CC(O)COc1ccc2ccccc2c1)C1CCCCC1 (centres undefined)	?	9%	-14%	10%	?	-13%
